Bioassay records (PubChem BioAssay)
PINK1 modulator – A Quantitative High throughput Screen to Identify Chemical Modulators of PINK1 Expression | PINK1 immunofluorescence, high-content cytometry, 24 h | Potency, µM (highest dose often 76.6 µM), inactives show at the top dose activation (PINK1 increase), actives largely listed as activators | 410,000 tested, 0.2% active; active = well fitted activation curve with a large enough effect; inconclusive = small, poorly fitted or top-dose-only effect; cell line not stated here; also: % of control where 0% means no effect; nearly all actives have a fitted effect of over 65% in size
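Readout is PINK1 immunofluorescence, quantified alongside mitochondrial, cell and nuclear markers by laser-scanning microplate cytometry. Cells from a stable line were exposed to compound titrations (5 concentrations) for 24 hours, with CCCP controls.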
KB-V1 cytotox – qHTS assay for MDR1-selective chemotherapeutics: Primary screen using the drug-selected MDR subline cells KB-V1; KB-V1 MDR cells viability, CellTiter-Glo, 72 h; Potency, µM (doses to about 46.1 µM), usual class: cytotoxic; 400,000 tested, 3.4% active; AID 1347076, 2019; also: % is scaled to controls: 0 for no effect and ±100 for the full control effect; nearly all actives have a fitted effect of over 60% in size
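qHTS viability screen in drug-selected KB-V1 MDR cells: 72 h compound treatment at 37 degrees C, ATP luminescence end point.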
TSG101-PTAP inh – qHTS Assay for Iinhibitors of HIV-1 Budding by Blocking the Interaction of PTAP/TSG101; 340,000 tested, under 10 active; Fluorescence polarization, FITC-PTAP peptide / Tsg101 binding; Tumor susceptibility gene 101 protein (Homo sapiens), Q99816; AID 493005, 2010; Potency, µM (doses to about 115 µM), for inactives: at the top dose activity change, negative = inhibition, most hits filed as inhibitors; active = well fitted inhibition curve with a large enough effect in the main read-out, with a control signal flat, not every such curve was filed as active; inconclusive = small, poorly fitted or top-dose-only effect, or effect the other way, or a change in a side signal; inactive = no such curve, though single readings can be large or run the other way; also: % of control where 0% means no effect
Target sequence (Q99816 whole entry, looked up): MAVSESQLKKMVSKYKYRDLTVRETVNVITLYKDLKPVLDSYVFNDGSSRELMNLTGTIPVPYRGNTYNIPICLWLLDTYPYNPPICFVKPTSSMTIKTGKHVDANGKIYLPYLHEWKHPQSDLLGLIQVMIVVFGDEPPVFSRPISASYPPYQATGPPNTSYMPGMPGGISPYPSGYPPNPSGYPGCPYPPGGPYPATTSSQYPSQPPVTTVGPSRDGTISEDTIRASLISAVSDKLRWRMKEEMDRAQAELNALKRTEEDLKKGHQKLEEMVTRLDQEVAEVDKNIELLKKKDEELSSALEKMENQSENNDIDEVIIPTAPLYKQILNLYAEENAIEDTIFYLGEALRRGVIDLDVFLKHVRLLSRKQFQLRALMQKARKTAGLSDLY
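FP read-out: FITC-PTAP peptide, 50 nM final, binding Tsg101 binding domain, 10 uM final; 20 min, r.t.; 10 mM HEPES pH 7.5, 0.15 M NaCl, 0.01% Tween 20, 3 mM EDTA, 0.1 mM TCEP.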
MCF10A rereplic – A quantitative high throughput screen for small molecules that induce DNA re-replication in MCF 10a normal breast cells. MCF 10A DNA re-replication, Hoechst nuclear intensity, 48 h. Potency, µM (top dose mostly 46.1 µM), inactives show at the top dose activity, positive = re-replication, hits mostly activators. 350,000 tested, 2.9% active. AID 624296, 2012; also: % of control where 0% means no effect; nearly all actives have a fitted effect of over 50% in size
SW480 rerep – A quantitative high throughput screen for small molecules that induce DNA re-replication in SW480 colon adenocarcinoma cells | SW480 DNA re-replication, Hoechst DNA content imaging, 48 h | Potency, µM (top dose mostly 46.1 µM), for the others: at the top dose re-replication activation, hits mostly activators | 340,000 tested, 1.8% active | AID 624297, 2012; also: % of control where 0% means no effect; nearly all actives have a fitted effect of over 55% in size
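Cells (250 per well) received 23 nL compound or DMSO by pin tool and were kept 48 hr at 37 C, 5% CO2. Nuclei were then stained with Hoechst for 40 min and scanned for DNA content.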
KB-3-1 tox – qHTS assay for MDR1-selective chemotherapeutics: Primary screen using the parental adenocarcinoma cell KB-3-1. Potency, µM (doses to about 46.1 µM), usual class: cytotoxic. AID 1347075, 2019. 400,000 tested, 1.4% active. KB-3-1 viability, CellTiter-Glo ATP luminescence, 72 h; also: % is scaled to controls: 0 for no effect and ±100 for the full control effect; nearly all actives have a fitted effect of over 60% in size
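Screening of KB-3-1 cells (DMEM, 10% FBS, phenol-red free) ran from lowest to highest compound concentration; after 72 h at 37 °C viability was read luminescently and curves fitted.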
Starred values were filed as active, the others as inactive; i = inactive; u = inconclusive; x = no result given; [ ] = dose if it differs, or a comment. Shown are actives, neighbours in structure and some others; about 6.8% of the full set was active somewhere. Unless noted, calls follow the shape of the dose curve; as a rule, active = well fitted curve in the direction sought with a large enough effect; inconclusive = small, poorly fitted or top-dose-only effect, or another doubt; inactive = no such curve, though single readings can be large; an effect the other way counts as inactive or inconclusive. Potency is read from the fitted curve at half-maximal effect.

SMILES | PINK1 modulator | KB-V1 cytotox | TSG101-PTAP inh | MCF10A rereplic | SW480 rerep | KB-3-1 tox
CCc1nc2cc(C(=O)N[C@H]3CCCCNC3=O)cc(NC(=O)c3ccccc3OC)c2n1C | -0.4% | x | x | x | x | x
Cc1ccc(Cn2c(=O)c3ccccc3n3c(SCC(=O)N4CCCCC4C)nnc23)cc1 (stereo not given) | 7.4%[38.3 µM] | 8.2µM* | -7.4% | -5.4% | 9.5% | i
COCCNC(=O)Cn1cnc([N+](=O)[O-])n1 | -1.2% | i | -0.2% | -47.9% | -3.1% | i
Cc1cc(C)c2c(NC(=O)c3ccccc3Cl)c(C(=O)NCc3ccc(Cl)cc3)sc2n1 | 5.4% | u | x | x | x | u
CC1=C(C(=O)Nc2ccc(C)cc2C)C(c2cccs2)n2nc(SCc3ccc(Cl)cc3)nc2N1 (stereo not given) | 0.2% | u | x | x | x | i
CC(C)(C)C1CCC(=NNc2nc3ccccc3[nH]2)CC1 (stereo not given) | 8.7% | i | -0.4% | 14.1% | 16.4µM* | i
S=C(NCCc1ccccn1)Nc1ccccc1Cl | 0.3% | i | -0.5% | 14.3% | 9.2µM* | i
COc1ccc(-c2csc(N(CC3CCCO3)C(=O)c3ccco3)n2)cc1 (stereo not given) | 10.2% | i | -6.1% | 16.4µM* | u | u
CCOc1ccc(-c2nonc2NC(=O)c2oc3ccc(F)cc3c2C)cc1 | 9.4% | i | x | x | x | u
COc1cc(OC)cc(C(=O)N2CCCC(n3cc(C(=O)NCC(C)C)nn3)C2)c1 (stereo not given) | -0.3% | x | x | x | x | x
Cc1cccc(N2CCN(C(=O)CCS(=O)(=O)c3ccc4c(c3)oc(=O)n4C)CC2)c1C | -0.9% | i | -6.2% | 0.4% | 7.5% | i
COc1ccc(C(=O)OCC(=O)NCC2CCCCC2)cc1F | 5.0% | i | -0.2% | 8.2µM* | 19.4% | i
CC(=O)Nc1ccc(/C=C/c2sc3ccccc3[n+]2CCCCI)cc1 | 0.0% | i | x | x | x | i
CC1=C(C(=O)OC(C)C)C(c2ccccc2)NC(=S)N1C (stereo not given) | 4.3% | 18.4µM* | -4.4% | -0.8% | u | i
COC(=O)c1ccc2c(=O)n(CC3CCCO3)c(SCC(=O)Nc3ccccc3Cl)nc2c1 (stereo not given) | 9.1% | i | -2.9% | 252.8%[0.0737 µM] | -16.2% | i
O=C(Nc1ccc(N2CCOCC2)cc1)Nc1ccc2nc(-c3ccco3)c(-c3ccco3)nc2c1 | u | u | -2.3% | 9.2µM* | 18.3% | u
COc1ccc(C(C(=O)NC(C)(C)C)N(Cc2ccc(C)cc2)C(=O)CCC(=O)Nc2cc(C)on2)cc1 (stereo not given) | 4.4% | i | -0.2% | 2.4% | -6.6% | u
COc1cc(NC(=O)Cn2c(C)cc(C)c(C#N)c2=O)cc(OC)c1 | -1.4% | i | x | x | x | i
CCN(CC)CCCNC(=O)c1c2c(nc3ccccc13)C(=O)N(C1CCCCC1)C2 | 1.0% | i | x | x | x | i
Cc1c(C(=O)N2CCCC2)sc2ncnc(NCCCN3CCOCC3)c12 | 1.7% | x | x | x | x | x
Cc1ccc2[nH]c(=O)c(CN(Cc3ccccc3)Cc3nnnn3C3CCCC3)cc2c1 | 4.3%[38.3 µM] | 23.1µM* | -4.0% | 0.6% | -2.9% | i
O=C(c1ccccc1)c1cc2cc(Cl)ccc2[nH]1 | 12.5% | i | -4.9% | 3.5% | -3.4% | i
CN(C)CCSc1nc(-c2ccccc2)nc2c1COC(C)(C)C2 | 3.1%[38.3 µM] | 10.3µM* | -10.1% | 20.5% | -4.0% | i
COc1cc(NC(=O)c2ccc(NC(=O)N3CCSc4ncccc43)cc2)cc(OC)c1 | -0.1% | i | x | x | x | i
O=C1/C(=C\c2ccc3c(c2)OCO3)CCC/C1=C/c1ccc2c(c1)OCO2 | 5.6% | i | -1.4% | 11.6µM* | -2.3% | i
SMILES | PINK1 modulator | KB-V1 cytotox | TSG101-PTAP inh | MCF10A rereplic | SW480 rerep | KB-3-1 tox
Cc1cccn2c(=O)c(/C=C(\C#N)C(=O)NC3CCS(=O)(=O)C3)c(N3CCC(C(N)=O)CC3)nc12 (stereo not given) | 0.6% | i | -3.9% | u | x | i
CC(C)CSC1=NSC2=NC(=O)/C(=C\c3cccs3)C(=N)N12 | 44.7µM* | u | -2.2% | 20.6µM* | 9.8% | u
COc1ccc2c(c1)O[C@H](c1ccc3c(c1)OCO3)[C@@H](OC(=O)Nc1cc(OC)c(OC)c(OC)c1)C2=O | x | x | x | u | 11.6µM* | x
COc1cccc(Sc2ccccc2/C=N/NC(N)=O)c1 | 8.6% | u | -0.9% | u | 6.51µM* | 2.91µM*
NC(=O)C1CCN(c2nc(C3CC3)nc3c2nnn3Cc2ccccc2Cl)CC1 | 11.2µM* | i | -2.5% | 20.6µM* | -1.9% | i
c1ccc(-n2ncc3c(NCCCN4CCOCC4)ncnc32)cc1 | x | i | -3.7% | 6.8% | -15.4% | i
O=C(Nc1cccc(Br)c1)N1CCC(CN2CCCCC2)CC1 | 0.0% | i | x | x | x | i
COc1cccc(NC(=O)c2sc3nc(C)c(C(=O)Nc4ccc(C)cc4C)c(-c4ccc(Br)cc4)c3c2N)c1 | 2.2% | i | x | x | x | i
COc1ccc(CCNC(=O)c2nnn(-c3cccc(C)c3)c2N)cc1OC | -2.5%[38.3 µM] | 9.2µM* | -1.8% | u | 0.4% | i
Cc1ccccc1NCc1nc2ccccc2n1CCOc1ccccc1 | 0.3% | u | x | x | x | 14.6µM*
O=C(COCc1cc(-c2ccco2)on1)Nc1cccc(Cl)c1Cl | 2.3% | i | x | x | x | i
Cc1cccc(N(C(=O)c2snc(C(N)=O)c2N)C(C(=O)NCc2ccccc2)c2ccncc2)c1 (stereo not given) | 5.9% | i | -1.9% | u | u | 18.4µM*
CC1(C(=O)NCc2cccs2)Cc2c(-c3ccc(C(N)=O)cc3)ccnc2O1 (stereo not given) | 6.3% | i | x | x | x | 14.6µM*
CCC(=O)N1CCc2cc(Br)cc(S(=O)(=O)N3CCCC(C(=O)NCc4cccc(OC)c4)C3)c21 (stereo not given) | 1.2% | i | x | x | x | i
COc1ccc(NC(=O)c2c(NCc3ccc(C)o3)sc3c2CCC(C)C3)c(OC)c1 (stereo not given) | 10.6% | i | x | x | x | i
COC(=O)Nc1ccc(S(=O)(=O)N2CCCc3ccccc32)cc1 | u | 1.16µM* | -5.0% | 8.2µM* | 1.64µM* | 1.46µM*
CC(C)CCNC(=O)CN1C(=O)CCn2nc(-c3cn(C)c4ccccc34)cc21 | 1.5% | i | x | x | x | i
COc1ccc2c(c1OC)c(=O)n1c3ccc(OC(C)C(=O)NCCCN4CCOCC4)cc3c3ccnc2c31 (stereo not given) | 0.8% | i | -1.7% | 5.8µM* | 18.4µM* | i
Clc1ccc2c(SCC3CO3)c3ccccc3nc2c1 (stereo not given) | 9.3% | 16.4µM* | -4.9% | u | u | u
Cc1ccccc1CNCCCSc1nnnn1-c1ccccc1 | -0.4% | i | x | x | x | i
